Data on 28 compounds can be found in ChEMBL document CHEMBL4513149, “CO-ADD screening of MMV (CH) - MMV compounds” (2021).

The subject of one test is Klebsiella pneumoniae. The following applies: Concentration 20 uM; ASSAY_TEST Inhibition of Bacterial Growth; detection method Absorption (OD600); MEDIA CAMHB; plate type 384well; NBS; CORNING #3640; time 18 hr.
A further test concerns Candida albicans. The following applies: 20 µM.
For a further test, the system named is Cryptococcus neoformans. The settings on record: Concentration 20 uM; ASSAY_TEST Inhibition of Fungal Growth; detection method Resazurin; Absorption (OD600-OD570); plate type 384well; NBS; CORNING #3640.

Broadly, the Inhibition is the change of the read-out against control, counted positive when it falls.

Each structure is given as a SMILES string. Entries with a potency or affinity are not part of this list.

With `COc1cccn2c(C(=O)N3CCCCC3)c(C(F)(F)F)nc12`, the Inhibition is 7.08% in the test on Klebsiella pneumoniae, 1.9% in the test on Candida albicans and -6.15% with Cryptococcus neoformans.

On to `CC(C)c1ncc(-c2ccncc2)c([C@H]2CC[C@H](CNC(=O)c3cccnc3)CC2)n1`, for which the Inhibition in the test on Klebsiella pneumoniae is 18.24%; with Candida albicans it was 1.5%; in the test with Cryptococcus neoformans it was -3.68%.

As to `N#CCN(CCCCN1CCN(c2ccc(F)cc2)CC1)C(=O)OCc1ccccc1`, the Inhibition was 11.82% in the test with Klebsiella pneumoniae, 2.42% in the test with Candida albicans and -5.61% with Cryptococcus neoformans.

Regarding `CNC(=O)c1nn(C)c2c1C(C)(C)Cc1cnc(Nc3ccc(N4CCN(C)CC4)cc3)nc1-2` [MILCICLIB], the Inhibition in the test on Klebsiella pneumoniae is -10.97%; with Candida albicans, 4.83%; with Cryptococcus neoformans, -4.76%.

Turning to `Cc1cnc(N2CCN[C@@H](Cc3ccccc3)C2)nc1Oc1ccc(-n2ccnc2)cc1.Cl`, the Inhibition with Klebsiella pneumoniae was 8.14%; in the test with Candida albicans it was 2.69%; with Cryptococcus neoformans it was -5.74%.

`CC(C)n1nc(-c2cc3c(Cl)cccc3[nH]2)c2c(N)ncnc21`: the figures for the Inhibition in the test with Klebsiella pneumoniae, with Candida albicans and in the test with Cryptococcus neoformans were 6.59%, 5.11% and -4.09%, respectively.

With `N=C(N)c1ccc(-c2cc(-c3ccccc3)on2)cc1`, the Inhibition is 18.39% in the test with Klebsiella pneumoniae, 3.34% in the test on Candida albicans and -9.38% with Cryptococcus neoformans.

Consider `COc1cccc2c(C)nc(N=C(N)N)nc12.O=C(O)C(F)(F)F.O=C(O)C(F)(F)F`, for which the Inhibition was 9.38% in the test on Klebsiella pneumoniae, 2.56% with Candida albicans and -13.06% in the test on Cryptococcus neoformans.

As for `COc1ccccc1OCCCCn1c(C2CC2)nc2ccccc21`, the values for the Inhibition in the test with Klebsiella pneumoniae, in the test with Candida albicans and in the test with Cryptococcus neoformans were 10.24%, 1.96% and -4.4%, respectively.

For `O=C1COCc2ccc(Br)cc2N1Cc1ccc(C(F)(F)F)cc1`, the Inhibition is 17.24% in the test with Klebsiella pneumoniae, 8.78% in the test on Candida albicans and -5.61% in the test with Cryptococcus neoformans.

On to `CC(C)(C)c1cc(C(=O)N2CCN(c3nccnc3C#N)CC2)n(Cc2ccccc2)n1`, for which the Inhibition in the test on Klebsiella pneumoniae was 14.9%; in the test with Candida albicans, 6.36%; in the test on Cryptococcus neoformans, 1.25%.

For `Cc1cc2ccccc2n1CC(=O)N1CC(C(=O)N2CCCCC2)Oc2ccccc21` (centres undefined), the Inhibition is 14.31% with Klebsiella pneumoniae, 4.16% in the test on Candida albicans and -5.34% in the test with Cryptococcus neoformans.

Turning to `COc1ccc(CCN2CCC(NCc3cccc(N(C)C)c3)CC2)cc1`, the figures for the Inhibition in the test with Klebsiella pneumoniae, in the test with Candida albicans and with Cryptococcus neoformans were 7.89%, 3.48% and -2.71%, respectively.

In the case of `O=C(Nc1c(O)cccc1-c1nc2c(C(=O)O)cccc2o1)c1cc(-c2ccccc2)on1`, the Inhibition in the test with Klebsiella pneumoniae was -9.4%; with Candida albicans, 3.49%; in the test on Cryptococcus neoformans, -10.86%.

Take `CN1CCC(c2cc(-c3ccncc3)c(-c3ccc(F)cc3)[nH]2)CC1`: the results for the Inhibition with Klebsiella pneumoniae, in the test on Candida albicans and in the test with Cryptococcus neoformans were 5.43%, 0.45% and 8.69%, respectively.

`COc1ccc(Cn2cnc3c(-c4ccco4)nc(Cl)nc32)cc1`: the Inhibition with Klebsiella pneumoniae is 18.21%; with Candida albicans, 6.94%; in the test with Cryptococcus neoformans it was -6.4%.

On to `C[C@H](c1ccc2c(c1)CCCC2)N(C)c1ncc2c(N)nc(N)nc2n1`, for which the Inhibition was 18.37% in the test on Klebsiella pneumoniae, 3.88% in the test on Candida albicans and -9.74% in the test with Cryptococcus neoformans.

Take `Cc1noc(C)c1C(=O)N1CCCC(c2[nH]c3c(C)cccc3c2-c2ccncc2)C1` (centres undefined): the Inhibition in the test on Klebsiella pneumoniae is 18.77%; in the test on Candida albicans, 4.29%; in the test on Cryptococcus neoformans, -7.96%.

For the compound `O=C(C1CCCCC1)N1CC(=O)N2CCc3ccccc3C2C1` (centres undefined) [PRAZIQUANTEL], the figures for the Inhibition with Klebsiella pneumoniae, with Candida albicans and in the test with Cryptococcus neoformans were 12.46%, 4.53% and -6.4%, respectively.

For `Cc1ccccc1CN1CCC(O)(c2ccc(Cl)c(C(F)(F)F)c2)CC1`, the Inhibition in the test on Klebsiella pneumoniae is 11.69%; in the test with Candida albicans, 3.22%; in the test with Cryptococcus neoformans, -6.41%.

`CCOc1ccc2cc(-c3nn(C(C)(C)C)c(N)c3C(N)=O)cnc2c1.Cl`: the Inhibition with Klebsiella pneumoniae was 13.27%; with Candida albicans it was 2.56%; in the test on Cryptococcus neoformans, -7.03%.

Consider `CNC(=O)C1Cc2ccccc2N1C(=O)Cc1ccc(F)cc1` (centres undefined), for which the Inhibition in the test on Klebsiella pneumoniae was 8.26%; in the test on Candida albicans, 3.31%; in the test on Cryptococcus neoformans, -12.98%.

As for `CNC1C(OC2C(OC3C(O)C(O)C(NC(=N)N)C(O)C3NC(=N)N)OC(C)C2(O)C=O)OC(CO)C(O)C1O.CNC1C(OC2C(OC3C(O)C(O)C(NC(=N)N)C(O)C3NC(=N)N)OC(C)C2(O)C=O)OC(CO)C(O)C1O.O=S(=O)(O)O.O=S(=O)(O)O.O=S(=O)(O)O` (centres undefined), the Inhibition in the test on Klebsiella pneumoniae is -10.2%; with Candida albicans, 2.09%; with Cryptococcus neoformans it was -8.51%.

`CCc1nc2ccccc2n1CC(O)COc1cc(C)ccc1Cl` (centres undefined): the Inhibition was 3.05% in the test with Klebsiella pneumoniae, 1.23% with Candida albicans and -20.36% in the test on Cryptococcus neoformans.

Regarding `N#Cc1ccc(-c2cnc(N)c(-c3ccc(C(N)=O)cc3)n2)cc1`, the Inhibition with Klebsiella pneumoniae is 16.03%; in the test on Candida albicans, 4.25%; with Cryptococcus neoformans it was -3.91%.

`Cc1cc2nc(NC(=O)C(C)(C)C)nc(Cl)c2n1Cc1ccc(Cl)cc1`: the Inhibition with Klebsiella pneumoniae was 1.22%; in the test on Candida albicans, 3.57%; in the test with Cryptococcus neoformans, -0.22%.

`Cc1ccc2[nH]c3c(NCCN(C)C)ncnc3c2c1`: the Inhibition in the test with Klebsiella pneumoniae was 16.4%; in the test on Candida albicans, 2.94%; in the test on Cryptococcus neoformans it was -5.96%.

Consider `COc1cc(Br)cc2cc(C(=O)Nc3cccc(C(F)(F)F)c3)c(=O)oc12`, for which the Inhibition in the test on Klebsiella pneumoniae is 7.93%; in the test with Candida albicans, 3.09%; in the test on Cryptococcus neoformans, -6.76%.
